From PubChem BioAssay AID1117319 (Southern Research Institute, 2015)
Among all 260,000 compounds or so, about 1,500 (0.58%) were called active. Not shown: some 5% with an inconclusive outcome.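 The calls were made as follows: active = inhibition above a set limit at one or more doses, reproduced on every date tested; inconclusive = results disagree between test dates, or hit never tested in dose response; inactive = the rest.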 These entries were drawn from the full list. Entries with a potency or affinity are not part of this list.

These compounds were tested against Virion infectivity factor (Human immunodeficiency virus type 1 group M subtype B (isolate BH10)) + Virion infectivity factor (Human immunodeficiency virus type 1 group M subtype B (isolate BRU/LAI)) + Virion infectivity factor (Human immunodeficiency virus type 1 group M subtype B (isolate PCV12)) + Virion infectivity factor (Human immunodeficiency virus type 1 group M subtype B (isolate HXB2)) + DNA dC->dU-editing enzyme APOBEC-3G (Homo sapiens) (UniProt P69720+P69721+P69722+P69723+Q9HC16) (assay: HIV-1 Vif–A3G interaction blockers – biochemical, TR-FRET, GST-Vif 1-94, biotin-A3G peptide, dose response retest, primary screen (AID 1117319;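 also: Vif residues 1-94 fused to GST binding biotinylated APOBEC3G peptide 110-148; 0% = full assay without inhibitor and 100% = GST in place of GST-Vif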)). Conditions: TR-FRET GST-Vif / biotin-A3G peptide binding; hits give high values.

inhibition, inactive:
CNC(=O)C[C@H]1C(=O)N(C2CCCCC2)C[C@@H]1C 8.77%
COCCn1c(C)cc(/C=C(\C#N)C(=O)OCC(=O)N(C)c2c(N)n(Cc3ccccc3)c(=O)[nH]c2=O)c1C 10.7%
N#Cc1c(F)cccc1NCc1cccs1 -3.38%
Cc1nc(C)c(C(=O)C2=C(O)C(=O)N(CCCn3ccnc3)C2c2ccc(Cl)cc2)s1 (stereo not drawn) 0.13%
COc1ccc(-c2cc(C(=O)N3CCC3)c3ccccc3n2)cc1OC -14.9%
Cc1ccc(C(=O)O)c(C(=O)Nc2nc3ccccc3s2)c1 -4.97%
O=C(/C=C/c1cccs1)Nc1ccc(N2CCOCC2)c(S(=O)(=O)Nc2ccccc2Cl)c1 -5.05%
O=Cc1cccn1-c1ccc2ccccc2c1 -0.71%
O=C1Nc2ccccc2/C1=C\c1cccn1-c1ccc(OC(F)(F)F)cc1 5.25%
Cc1ccc(/C=C2/NC(=O)N(Cc3ccccc3)C2=O)s1 3.49%
O=C1N/C(=C/c2cccn2-c2ccc(F)cc2)C(=O)N1Cc1ccccc1 6.05%
COc1cccc(OCCn2cccc2/C=C2/C(=N)N3OC(C)=CC3=NC2=O)c1 1.07%
CC1=CC2=NC(=O)/C(=C\c3cccn3CCOc3cccc(C)c3)C(=N)N2O1 -1.97%
Cn1c(=O)n(C)c2cc(/C=C3/NC(=O)N(Cc4ccccc4)C3=O)ccc21 -1.59%
Cn1cccc1/C=C1\SC(=Nc2ccccc2)NC1=O -5.03%
O=C(COC(=O)c1ccccc1Sc1ccc(C(F)(F)F)cc1[N+](=O)[O-])NC(=O)NC1CCCC1 -2.59%
CCCN1C(=O)/C(=c2\sc3nc(=O)c(Cc4ccc(C)cc4)nn3c2=O)c2ccccc21 1.89%
CC1(C(=O)O)CCC(C(=O)NNC(=O)c2ccccc2O)C1(C)C (stereo not drawn) -0.63%
COc1cc(/C=C2\SC(=O)N(CCNC(=O)c3c(C)noc3C)C2=O)cc(OC)c1OC -5.96%
Cc1ccc(S(=O)(=O)N2CCOCC2)cc1NC(=O)COC(=O)c1ccc2c(c1)OCCO2 -7.03%
O=C1N/C(=C/c2cccn2-c2ccccc2)C(=O)N1Cc1ccc(F)cc1 15.6%
O=C1N/C(=C/c2cccn2-c2ccc(F)cc2)C(=O)N1Cc1ccccc1F 5.17%
COc1ccc(NC(=O)CN(C)C(=O)C2CC(=O)N(c3cccc4ccccc34)C2)cc1 (stereo not drawn) 2.19%
COc1cc2c(cc1OC)C(c1cccc(OC)c1OC)CC(=O)N2 (stereo not drawn) 2.22%
COc1cc(C2CC(=O)Nc3cc(C)c(C)cc32)cc(OC)c1OC (stereo not drawn) -9.63%
O=C(NCC(=O)N(c1ccc2c(c1)OCO2)C(C(=O)NC1CCCC1)c1ccncc1)c1ccco1 (stereo not drawn) 21.4%
CC(C)(C)NC(=O)C(c1ccncc1)N(C(=O)CNC(=O)c1ccco1)c1ccc(F)cc1 (stereo not drawn) 5.09%
COc1cccc(NC(=O)CN(C)C(=O)CCCc2nc3ccccc3c(=O)[nH]2)c1 4.69%
CCCCCOc1ccc(C2NC(=O)NC2=O)cc1 (stereo not drawn) 0.64%
CCN(c1ccc(OC)cc1)S(=O)(=O)c1nnc(NC(=O)COc2ccccc2)s1 6.53%
O=C(CN1C(=O)CCSc2ccccc21)Nc1ccc2c(c1)OCCO2 4.27%
COC(=O)c1ccc(COc2ccccc2/C=C(\C#N)C(=O)Nc2ccc(C)cc2)cc1 -4.01%
COC(=O)c1ccc(COc2ccccc2/C=C(\C#N)C(=O)Nc2c(C)cccc2C)cc1 -2.89%
COCCNC(=O)C1(C)Oc2ccccc2NC1=O (stereo not drawn) 1.83%
Cc1oc(-c2ccccc2F)nc1CS(=O)(=O)CC(=O)N1CCN(Cc2ccccc2)CC1 5.89%
CCOC(=O)CN(C(=O)CSc1nnc(COc2ccc(OC)cc2)n1C)c1ccccc1 0.19%
CCOc1ccc(-c2nnn(CC(=O)c3ccc4c(c3)OCCO4)n2)cc1 -11.1%
COc1ccc(-c2nnn(CC(=O)c3ccc4c(c3)OCCO4)n2)cc1OC 21.5%
CN(C)c1ccc(CNC(=O)C2CCN(S(=O)(=O)c3ccc4c(c3)oc(=O)n4C)CC2)cc1 -3.31%
COc1ccc2c3c(cccc13)OCC2=O 24.2%
CCC1=NNc2cccc3c(OC)ccc1c23 10.8%
COc1ccccc1NC(=O)c1nnn(Cc2ccccc2)c1NC(=O)C(F)(F)F 0.14%
CCn1cc(S(=O)(=O)Nc2nc3ccc(OC)cc3s2)cn1 -2.85%
Cn1c(SCc2ccccc2)nccc1=O 1.19%
Nc1ccccc1SCc1ccccc1 -5.9%
CCOC(=O)c1nnc2cc(-c3ccc(Br)cc3)nn2c1C 1.62%
COc1ccccc1OCCSc1nc(N)cc(N)n1 4.3%
COc1ccc2nc3ccccc3nc2c1NC(=O)c1ccc(Br)cc1 -5.53%
COc1ccc2nc3cccc(OC)c3nc2c1 15.1%
CCOC(=O)c1cc(-c2ccco2)nn1-c1ccc(C)cc1 -3.18%
Cc1ccc(-n2nc(-c3ccco3)cc2C(=O)NCc2cccnc2)cc1 9.86%
CN(C)C(=O)CSc1nnc([C@H](Cc2ccccc2)NC(=O)OC(C)(C)C)o1 -2.79%
O=S1(=O)N=C(Nc2ccc(N3CCOCC3)c(Cl)c2)c2ccccc21 12.7%
O=C(CCC(=O)c1cccs1)NCc1ccc(Cl)cc1 1.67%
CCCC(=O)C1=C(O)C(C(=O)OC)C(C)(C)CC1=Nc1ccc(N)cc1 (stereo not drawn) 0.65%
CCC(=NCc1ccccc1)C1=C(O)C(C(=O)OC)C(C)(C)CC1=O (stereo not drawn) 5.76%
CCCC(=Nc1ccccc1)C1=C(O)C(C(=O)OC)C(C)(C)CC1=O (stereo not drawn) 26.8%
CCCC(=NCc1ccccc1)C1=C(O)C(C(=O)OC)C(C)(C)CC1=O (stereo not drawn) 3.41%
